Reference: the supplement of paper PMC8728848
Many of the other results were omitted from the sample, so the strongest signals are more common in it than they were.

Legend:
Assay in all cases: glycan array binding signal (z-score within array); higher = stronger binding
Settings in all cases: glycan notation: IUPAC condensed, linker removed
[1] = molecular target: Fuc(a1-2)Gal(b1-3)GalNAc(a1-3)[Fuc(a1-2)]Gal(b1-4)GlcNAc
Procedure, shortened: (§1)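 Glycan array binding is given as a within-array Z-score, which can be read as non-binding when negative. The arrays, 3228 of them, came from the Consortium for Functional Glycomics database and were retained only where the protein sequence was available. Z-scores were averaged across arrays of the same protein sequence at different concentrations or buffers and across linkers.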

[2] = molecular target: Fuc(a1-2)Gal(b1-3)GlcNAc(b1-2)Man(a1-3)[Fuc(a1-2)Gal(b1-3)GlcNAc(b1-2)Man(a1-6)]Man(b1-4)GlcNAc(b1-4)[Fuc(a1-6)]GlcNAc
Procedure, shortened: as §1

[3] = molecular target: Fuc(a1-2)Gal(b1-3)[Fuc(a1-4)]GlcNAc(b1-2)Man(a1-3)[Fuc(a1-2)Gal(b1-3)[Fuc(a1-4)]GlcNAc(b1-2)Man(a1-3)]Man(b1-4)GlcNAc(b1-4)GlcNAc
Procedure, shortened: as §1

[4] = molecular target: Fuc(a1-2)Gal(b1-3)[Fuc(a1-4)]GlcNAc(b1-2)Man(a1-3)[Fuc(a1-2)Gal(b1-3)[Fuc(a1-4)]GlcNAc(b1-2)Man(a1-6)]Man(b1-4)GlcNAc(b1-4)[Fuc(a1-6)]GlcNAc(b1-4)[Fuc(a1-6)]GlcNAc
Procedure, shortened: as §1

Fuc(a1-2)Gal(b1-4)Glc = molecular target: Fuc(a1-2)Gal(b1-4)Glc
Procedure, shortened: as §1

[5] = molecular target: Fuc(a1-2)Gal(b1-4)GlcNAc(b1-3)GalNAc
Procedure, shortened: as §1

[6] = molecular target: Fuc(a1-2)Gal(b1-4)GlcNAc(b1-6)GalNAc
Procedure, shortened: as §1

[7] = molecular target: Fuc(a1-2)[GalNAc(a1-3)]Gal(b1-3)GlcNAc(b1-3)GalNAc
Procedure, shortened: as §1

[8] = molecular target: Fuc(a1-2)[GalNAc(a1-3)]Gal(b1-4)GlcNAc(b1-2)Man(a1-3)[Fuc(a1-2)[GalNAc(a1-3)]Gal(b1-4)GlcNAc(b1-2)Man(a1-6)]Man(b1-4)GlcNAc(b1-4)GlcNAc
Procedure, shortened: as §1

[9] = molecular target: Fuc(a1-2)[GalNAc(a1-3)]Gal(b1-4)[Fuc(a1-3)]GlcNAc(b1-3)GalNAc
Procedure, shortened: as §1

[10] = molecular target: Fuc(a1-2)[GalNAc(a1-4)]Gal(b1-4)GlcNAc
Procedure, shortened: as §1

[11] = molecular target: Fuc(a1-3)[Gal(b1-4)]GlcNAc(b1-2)Man
Procedure, shortened: as §1

[12] = molecular target: Gal(a1-3)[Gal(a1-4)]Gal(b1-4)GlcNAc
Procedure, shortened: as §1

Gal(a1-4)Gal(b1-4)GlcNAc = molecular target: Gal(a1-4)Gal(b1-4)GlcNAc
Procedure, shortened: as §1

Gal(a1-6)Glc = molecular target: Gal(a1-6)Glc
Procedure, shortened: as §1

[13] = molecular target: Gal(b1-3)GalNAc(a1-3)[Fuc(a1-2)]Gal(b1-4)GlcNAc
Procedure, shortened: as §1

[14] = molecular target: Gal(b1-3)GlcNAc(b1-2)Man(a1-3)[Gal(b1-3)GlcNAc(b1-2)Man(a1-6)]Man(b1-4)GlcNAc(b1-4)GlcNAc
Procedure, shortened: as §1

[15] = molecular target: Gal(b1-3)GlcNAc(b1-3)Gal(b1-4)GlcNAc(b1-2)[Gal(b1-3)GlcNAc(b1-3)Gal(b1-4)GlcNAc(b1-6)]Man(a1-6)[Gal(b1-3)GlcNAc(b1-3)Gal(b1-4)GlcNAc(b1-2)Man(a1-3)]Man(b1-4)GlcNAc(b1-4)[Fuc(a1-6)]GlcNAc
Procedure, shortened: as §1

Gal(b1-3)GlcNAc6S = molecular target: Gal(b1-3)GlcNAc6S
Procedure, shortened: as §1

[16] = molecular target: Gal(b1-3)[Fuc(a1-4)]GlcNAc(b1-6)GalNAc
Procedure, shortened: as §1

[17] = molecular target: Gal(b1-4)GlcNAc(b1-2)Man(a1-6)[Man(a1-3)]Man(b1-4)GlcNAc(b1-4)GlcNAc
Procedure, shortened: as §1

[18] = molecular target: Gal(b1-4)GlcNAc(b1-3)Gal(b1-4)GlcNAc
Procedure, shortened: as §1

[19] = molecular target: Gal(b1-4)GlcNAc(b1-3)Gal(b1-4)GlcNAc(b1-2)Man(a1-3)[Gal(b1-4)GlcNAc(b1-3)Gal(b1-4)GlcNAc(b1-2)Man(a1-6)]Man(b1-4)GlcNAc(b1-4)[Fuc(a1-6)]GlcNAc
Procedure, shortened: as §1

[20] = molecular target: Gal(b1-4)GlcNAc(b1-3)Gal(b1-4)GlcNAc(b1-3)Gal(b1-4)GlcNAc(b1-2)[Gal(b1-4)GlcNAc(b1-3)Gal(b1-4)GlcNAc(b1-3)Gal(b1-4)GlcNAc(b1-6)]Man(a1-6)[Gal(b1-4)GlcNAc(b1-3)Gal(b1-4)GlcNAc(b1-3)Gal(b1-4)GlcNAc(b1-2)Man(a1-3)]Man(b1-4)GlcNAc(b1-4)[Fuc(a1-6)]GlcNAc
Procedure, shortened: as §1

[21] = molecular target: Gal(b1-4)GlcNAc(b1-3)Gal(b1-4)GlcNAc(b1-3)Gal(b1-4)GlcNAc(b1-3)Gal(b1-4)GlcNAc(b1-2)Man(a1-3)[Gal(b1-4)GlcNAc(b1-3)Gal(b1-4)GlcNAc(b1-3)Gal(b1-4)GlcNAc(b1-3)Gal(b1-4)GlcNAc(b1-2)Man(a1-6)]Man(b1-4)GlcNAc(b1-4)GlcNAc
Procedure, shortened: as §1

[22] = molecular target: Gal(b1-4)GlcNAc(b1-3)Gal(b1-4)GlcNAc(b1-3)Gal(b1-4)GlcNAc(b1-3)Gal(b1-4)GlcNAc(b1-3)Gal(b1-4)GlcNAc(b1-3)Gal(b1-4)GlcNAc(b1-2)Man(a1-3)[Gal(b1-4)GlcNAc(b1-3)Gal(b1-4)GlcNAc(b1-3)Gal(b1-4)GlcNAc(b1-3)Gal(b1-4)GlcNAc(b1-3)Gal(b1-4)GlcNAc(b1-3)Gal(b1-4)GlcNAc(b1-2)Man(a1-6)]Man(b1-4)GlcNAc(b1-4)GlcNAc
Procedure, shortened: as §1

[23] = molecular target: Gal3S(b1-4)[Fuc(a1-3)]Glc6S
Procedure, shortened: as §1

Gal3S6S(b1-4)GlcNAc = molecular target: Gal3S6S(b1-4)GlcNAc
Procedure, shortened: as §1

Gal6S(b1-4)GlcNAc6S = molecular target: Gal6S(b1-4)GlcNAc6S
Procedure, shortened: as §1

[24] = molecular target: GlcNAc(a1-4)Gal(b1-4)GlcNAc(b1-3)Gal(b1-4)GlcNAc
Procedure, shortened: as §1

[25] = molecular target: GlcNAc(b1-2)Man(a1-3)[GlcNAc(b1-4)][GlcNAc(b1-2)Man(a1-6)]Man(b1-4)GlcNAc(b1-4)[Fuc(a1-6)]GlcNAc
Procedure, shortened: as §1

[26] = molecular target: GlcNAc(b1-3)Gal(b1-4)GlcNAc(b1-3)Gal(b1-4)GlcNAc(b1-3)Gal(b1-4)GlcNAc(b1-3)Gal(b1-4)GlcNAc(b1-2)Man(a1-3)[GlcNAc(b1-3)Gal(b1-4)GlcNAc(b1-3)Gal(b1-4)GlcNAc(b1-3)Gal(b1-4)GlcNAc(b1-3)Gal(b1-4)GlcNAc(b1-2)Man(a1-6)]Man(b1-4)GlcNAc(b1-4)GlcNAc
Procedure, shortened: as §1

[27] = molecular target: GlcNAc(b1-4)GlcNAc(b1-4)GlcNAc(b1-4)GlcNAc(b1-4)GlcNAc
Procedure, shortened: as §1

Kdn(a2-3)Gal(b1-3)GalNAc = molecular target: Kdn(a2-3)Gal(b1-3)GalNAc
Procedure, shortened: as §1

[28] = molecular target: Neu5Ac(a2-3)Gal(b1-4)GlcNAc(b1-2)[Neu5Ac(a2-3)Gal(b1-4)GlcNAc(b1-4)]Man(a1-3)[GlcNAc(b1-4)][Neu5Ac(a2-3)Gal(b1-4)GlcNAc(b1-4)Man(a1-6)]Man(b1-4)GlcNAc(b1-4)GlcNAc
Procedure, shortened: as §1

[29] = molecular target: Neu5Ac(a2-3)Gal(b1-4)GlcNAc(b1-3)Gal(b1-4)GlcNAc(b1-2)Man(a1-3)[Neu5Ac(a2-3)Gal(b1-4)GlcNAc(b1-3)Gal(b1-4)GlcNAc(b1-2)Man(a1-6)]Man(b1-4)GlcNAc(b1-4)GlcNAc
Procedure, shortened: as §1

[30] = molecular target: Neu5Ac(a2-3)Gal(b1-4)GlcNAc(b1-6)[Neu5Ac(a2-3)Gal(b1-3)]GalNAc
Procedure, shortened: as §1

[31] = molecular target: Neu5Ac(a2-3)Gal(b1-4)[Fuc(a1-3)]GlcNAc6S
Procedure, shortened: as §1

[32] = molecular target: Neu5Ac(a2-3)[GalNAc(b1-4)]Gal(b1-4)GlcNAc
Procedure, shortened: as §1

[33] = molecular target: Neu5Ac(a2-6)Gal(b1-4)GlcNAc(b1-2)Man(a1-6)[Man(a1-3)]Man(b1-4)GlcNAc(b1-4)GlcNAc
Procedure, shortened: as §1

[34] = molecular target: Neu5Ac(a2-6)Gal(b1-4)GlcNAc(b1-3)GalNAc
Procedure, shortened: as §1

[35] = molecular target: Neu5Ac(a2-6)Gal(b1-4)GlcNAc(b1-3)[Neu5Ac(a2-6)Gal(b1-4)GlcNAc(b1-6)]GalNAc
Procedure, shortened: as §1

[36] = molecular target: Neu5Ac(a2-6)GalNAc(b1-4)GlcNAc6S
Procedure, shortened: as §1

[37] = molecular target: Neu5Ac(a2-8)Neu5Ac(a2-3)Gal(b1-4)GlcNAc
Procedure, shortened: as §1

[38] = molecular target: Neu5Ac(a2-8)Neu5Ac(a2-8)Neu5Ac
Procedure, shortened: as §1

B1: PX14367B-bvu-516-23-516 (Bacteroides vulgatus) (protein)
chain: LDTIPTTYVDAGSVFGKTGDAEKVLNGGWNYLMETFNSYANPGYGAMLRANDAMGSDVVLNSKYGFRTHNEFSAIYGKGGTNTLSWLLAYRVINDCNGVLDNIDAAEGTQADRNRIKGQALALRGFLYLHLASCYSFAIDKDPDAVCAPIYTQSTDETIAAEGKPASSVSEVYAQSINDLEEALELIPETYVRDAKHKIDNEVVLGILSRACLYARQWEKAKTYSDKLLAKDNYLMTESEYKAGFNSVDNKEWIWGHAQTNDQSNASYQFHYLDTTTKGSYYYSFNVDPYFRDLFEDGDYRKEMLFWATDPGADVESAAYVWMRNSKFRFRDIENQLGDIVLMRVAEIYLINAEAKAHLNDPDAINKLNDLKTARGAKTIHTNLSQQDLLETIWLERRKELWGEGFSLIDIIRNQQTVVRNAYPEGPIDYIYTDENGQTHTLKKKTQGHRFFNFPDKSAFCPNSKYYLYRITDSEELANKNLYKDHPKLSIYTK
[1]
  glycan array binding signal (z-score): -0.284
[2]
  glycan array binding signal (z-score): -0.028
[3]
  glycan array binding signal (z-score): -0.201
[4]
  glycan array binding signal (z-score): -0.237
Fuc(a1-2)Gal(b1-4)Glc
  glycan array binding signal (z-score): -0.35
[5]
  glycan array binding signal (z-score): -0.282
[6]
  glycan array binding signal (z-score): -0.204
[7]
  glycan array binding signal (z-score): -0.26
[8]
  glycan array binding signal (z-score): 7.56
[9]
  glycan array binding signal (z-score): 0.034
[10]
  glycan array binding signal (z-score): 4.75
[11]
  glycan array binding signal (z-score): -0.331
[12]
  glycan array binding signal (z-score): 5.23
Gal(a1-4)Gal(b1-4)GlcNAc
  glycan array binding signal (z-score): -0.328
Gal(a1-6)Glc
  glycan array binding signal (z-score): -0.252
[13]
  glycan array binding signal (z-score): -0.361
[14]
  glycan array binding signal (z-score): 7.76
[15]
  glycan array binding signal (z-score): 4.21
Gal(b1-3)GlcNAc6S
  glycan array binding signal (z-score): -0.243
[16]
  glycan array binding signal (z-score): 4.48
[17]
  glycan array binding signal (z-score): 4.25
[18]
  glycan array binding signal (z-score): -0.337
[19]
  glycan array binding signal (z-score): 0.011
[20]
  glycan array binding signal (z-score): 7.91
[21]
  glycan array binding signal (z-score): 0.812
[22]
  glycan array binding signal (z-score): 7.87
[23]
  glycan array binding signal (z-score): 2.87
Gal3S6S(b1-4)GlcNAc
  glycan array binding signal (z-score): -0.262
Gal6S(b1-4)GlcNAc6S
  glycan array binding signal (z-score): 6.08
[24]
  glycan array binding signal (z-score): -0.2
[25]
  glycan array binding signal (z-score): -0.049
[26]
  glycan array binding signal (z-score): -0.276
[27]
  glycan array binding signal (z-score): -0.245
Kdn(a2-3)Gal(b1-3)GalNAc
  glycan array binding signal (z-score): -0.198
[28]
  glycan array binding signal (z-score): -0.262
[29]
  glycan array binding signal (z-score): -0.164
[30]
  glycan array binding signal (z-score): -0.354
[31]
  glycan array binding signal (z-score): -0.354
[32]
  glycan array binding signal (z-score): -0.356
[33]
  glycan array binding signal (z-score): 4.55
[34]
  glycan array binding signal (z-score): -0.386
[35]
  glycan array binding signal (z-score): 0.372
[36]
  glycan array binding signal (z-score): -0.208
[37]
  glycan array binding signal (z-score): -0.353
[38]
  glycan array binding signal (z-score): -0.342
